Laboratory results published in PubChem BioAssay (NCATS).
Inconclusive results are not listed. Calls of active or inactive are those of the source. Calls follow the shape of the dose curve; as a rule, active = well fitted inhibition curve with a large enough effect; inconclusive = small, poorly fitted or top-dose-only effect; inactive = flat fitted curve, though single readings scatter.
Potency is read from the fitted curve at half-maximal effect.

Experiment: Cytometry Cell-Based qHTS for Inhibitors of the mTORC1 Signaling Pathway in MEF cells (AID 2668);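 as to activity change, negative = inhibition: Tsc2-/- p53-/- mouse embryonic fibroblasts stably re-expressing wild-type Tsc2; percent cells positive for phospho-rpS6 Ser235/236 relative to propidium iodide stain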
Conditions: mTORC1 pathway readout; series mostly up to 38.3 µM; activity change, negative = inhibition: at the top concentration
From the text: NIH Molecular Libraries Probe Production Centers Network [MLPCN]
NIH Chemical Genomics Center [NCGC]
Assay Submitter (PI): Blenis, John; Hoffman, Greg; Harvard University
NCGC Assay Overview: The mammalian target of rapamycin (mTOR) is an intracellular serine/threonine kinase Aberrant regulation of mTOR signaling plays a causative role in a number of human diseases, including cancer, benign tumors such as lymphangioleiomyomatosis (LAM) and Tuberous Sclerosis Complex (TSC), and metabolic diseases such as diabetes and obesity. This project aims to identify inhibitors of ribosomal protein S6 (rpS6) phosphorylation. The phosphorylation of rpS6 is a key event downstream of mTOR activation. The assay uses a phospho-specific antibody of phospho-rpS6 to detect inhibitors of mTOR activation. Mutations in the Tsc1 and Tsc2 genes are the underlying genetic lesions responsible for TSC, causing constitutive activation of the mTORC1 pathway and leading to profound effects on cell metabolism. Aberrant metabolism in cancer has recently received significant attention as a target to develop therapeutic agents in the treatment of cancer.1 As Tsc2-/- cells have lost the ability to respond to energy and growth factor deprivation, these cells are unable to properly down regulate cellular biosynthetic processes in response to metabolic stress, and are thus extremely sensitive to glucose deprivation-induced death.2 A central goal of this project is to explore the unique cell survival and metabolic properties of cells with Tsc1 or Tsc2 by screening for compounds that selectively target the Tsc2-/- MEFs by screening both Tsc2-/- and WT MEF cell lines. We hope to better understand these aspects of TSC physiology in order to exploit them for therapeutic benefit.
NCGC Acumen Assay Protocol:
For quantitative high throughput analysis of mTORC1 signaling, we developed a cell-based assay for immuno-fluorescence based detection of rpS6 phosphorylation on the Acumen Explorer that will be used a platform for the primary small molecule screen. Mouse embryonic fibroblasts (MEFs) are cultured in 1536-well plates using DMEM + 10% FBS. Twenty-four hrs after plating, test compounds (solubilized in DMSO) are delivered and incubated with the cells for 24 hrs at 37 degree Celsius. Following the incubation, media with compound is aspirated and the cells are fixed in 4% paraformaldehyde (PFA) containing PBS + 0.2% TX-100. Next, PFA is aspirated, cells are washed two times with PBS plus 0.2% TX-100 and the cells are blocked for 1 hr at room temperature (blocking buffer: LiCOR Blocking Buffer plus 0.2% TX-100). This is followed by aspiration and staining with Alexa-488 conjugated-phospho-rpS6 Ser235/236 antibody for 2 hours at room temperature (Cell Signaling Technology # 4803, 1:50 dilution in blocking buffer). Cells are washed two times with PBS plus 0.2% TX-100, and stained with 10 uM propidium iodide (PI) for 20-25 minutes for cell number measurement (1:500 dilution of Hoescht staining is also added for IN Cell imaging). The plates are scanned on the Acumen Explorer laser scanning instrument (TTP Labtech) using the 488nm laser for simultaneous excitation of the Alexa-488 and PI. The fluorescence emission from the Alexa-488 conjugated rpS6 phospho-235/236 antibody staining is selected using a […] band pass filter. Fluorescence emission from the PI stain is selected using a 575-640 nm band pass filter. The normalized phospho-S6 staining is calculated as the ratio of the integrated Alexa 488 intensity divided by the integrated PI intensity for the single concentration rapamycin control (7.5 nM) and DMSO columns. […] Inhibition of the pathway is defined based on the normalized phospho-S6 intensity in rapamycin treated cells. […]
With `CN(C)C/C=C(/c1ccc(Br)cc1)c1cccnc1` the “activity change, negative = inhibition” value was -4.67% (inactive). In the case of `C[C@@H](O)[C@H]1C(=O)N2C(C(=O)O)=C(SCCN=CN)C[C@H]12`, the “activity change, negative = inhibition” value was -0.34% (inactive). For `NC(N)=NC(=O)Cc1c(Cl)cccc1Cl`, the “activity change, negative = inhibition” value was -2.92% (inactive). For `N[C@@H](COP(=O)(O)O)C(=O)O`, the “activity change, negative = inhibition” value was 1.61% (inactive). In the case of `O=C(O)CP(=O)(O)O`, the “activity change, negative = inhibition” value was -7.29% (inactive). With `CN1C(=O)CC[C@H]1c1cccnc1` the “activity change, negative = inhibition” value was 6.36% (inactive). For `COc1ccc([C@@H]2Sc3ccccc3N(CCN(C)C)C(=O)[C@@H]2OC(C)=O)cc1`, the “activity change, negative = inhibition” value was -13.1% (inactive). In the case of `CC(N=C(NC#N)Nc1ccncc1)C(C)(C)C` (stereo not given), the “activity change, negative = inhibition” value was -16.4% (inactive). For `CCOC(=O)c1cnc2c(cnn2CC)c1NN=C(C)C`, the “activity change, negative = inhibition” value was -1.94% (inactive). With `C=CCc1ccccc1OCC(O)CNC(C)C` (stereo not given) the “activity change, negative = inhibition” value was 0.564% (inactive). For `C[N+](C)(C)CCCCCCCCCC[N+](C)(C)C`, the “activity change, negative = inhibition” value was 2.15% (inactive). In the case of `C[C@]12CC[C@@H]3c4ccc(O)cc4C[C@@H](CCCCCCCCCS(=O)CCCC(F)(F)C(F)(F)F)[C@H]3[C@@H]1CC[C@@H]2O` (stereo not given in full), the “activity change, negative = inhibition” value was -15.8% (inactive). For `CNC1(C)C2CCC(C2)C1(C)C` (stereo not given), the “activity change, negative = inhibition” value was 2.89% (inactive). For `Cc1nc2ccccn2c(=O)c1CCN1CCC(C(=O)c2ccc(F)cc2)CC1`, the “activity change, negative = inhibition” value was -8.88% (inactive). In the case of `CCc1c(C)[nH]c2c1C(=O)C(CN1CCOCC1)CC2` (stereo not given), the “activity change, negative = inhibition” value was 6.61% (inactive). In the case of `COCCc1ccc(OCC(O)CNC(C)C)cc1` (stereo not given), the “activity change, negative = inhibition” value was -13.6% (inactive). With `CC1=NS(=O)(=O)c2cc(Cl)ccc2N1` the “activity change, negative = inhibition” value was 4.38% (inactive). For `CC(=O)[C@@]1(O)CC[C@H]2[C@@H]3CCC4=CC(=O)CC[C@]4(C)[C@H]3CC[C@@]21C`, the “activity change, negative = inhibition” value was 8.2% (inactive). In the case of `OC(CCN1CCCCC1)(c1ccccc1)C1CCCCC1` (stereo not given), the “activity change, negative = inhibition” value was 0.0625% (inactive). In the case of `CCN(CC)CCNC(=O)c1ccc(NC(C)=O)cc1`, the “activity change, negative = inhibition” value was 3.56% (inactive). In the case of `COCCCC/C(=N\OCCN)c1ccc(C(F)(F)F)cc1`, the “activity change, negative = inhibition” value was -12.7% (inactive). For `C[C@H](CS)C(=O)N1CCC[C@H]1C(=O)O`, the “activity change, negative = inhibition” value was 0.604% (inactive). In the case of `CCCN1C[C@H](CSC)C[C@@H]2c3cccc4[nH]cc(c34)C[C@H]21`, the “activity change, negative = inhibition” value was 7.26% (inactive). In the case of `CN(C)C(=O)Oc1ccc[n+](C)c1`, the “activity change, negative = inhibition” value was 2.97% (inactive). For `CN(C(=O)CCCOc1ccc2[nH]c(=O)ccc2c1)C1CCCCC1`, the “activity change, negative = inhibition” value was -0.635% (inactive). In the case of `CN/C(=C\[N+](=O)[O-])NCCSCc1ccc(CN(C)C)o1`, the “activity change, negative = inhibition” value was 4.6% (inactive). In the case of `Cc1ccc(=O)n(-c2ccccc2)c1`, the “activity change, negative = inhibition” value was 6.98% (inactive). With `COc1ccc(CCN(C)CCCC(C#N)(c2cc(OC)c(OC)c(OC)c2)C(C)C)cc1OC` (stereo not given) the “activity change, negative = inhibition” value was -0.148% (inactive). In the case of `c1cc(CN2CCCCC2)cc(OCCCNc2nc3ccccc3s2)c1`, the Potency was 16.5 µM (active). With `CC(=O)Oc1cc(C(C)C)c(OCCN(C)C)cc1C` the “activity change, negative = inhibition” value was 11.4% (inactive). For `CCN(Cc1ccncc1)C(=O)C(CO)c1ccccc1` (stereo not given), the “activity change, negative = inhibition” value was 10.4% (inactive). For `CC(C)COCC(CN(Cc1ccccc1)c1ccccc1)N1CCCC1` (stereo not given), the “activity change, negative = inhibition” value was 11.5% (inactive). For `O=C(O)CN(CCOCCOCCN(CC(=O)O)CC(=O)O)CC(=O)O`, the “activity change, negative = inhibition” value was 8.83% (inactive). With `COCCOC(=O)C1=C(C)NC(C)=C(C(=O)OC(C)C)C1c1cccc([N+](=O)[O-])c1` (stereo not given) the “activity change, negative = inhibition” value was 1.19% (inactive). In the case of `Cc1nnc(SCC2=C(C(=O)O)N3C(=O)[C@@H](NC(=O)Cn4cnnn4)[C@H]3SC2)s1`, the “activity change, negative = inhibition” value was 2.29% (inactive). In the case of `CN1CCN(CC(=O)N2c3ccccc3C(=O)Nc3cccnc32)CC1`, the “activity change, negative = inhibition” value was 6.45% (inactive). For `CCO/C([O-])=N/c1c[n+](N2CCOCC2)no1`, the “activity change, negative = inhibition” value was 2.49% (inactive). For `Cc1ccc(Cl)c(Nc2ccccc2C(=O)O)c1Cl`, the “activity change, negative = inhibition” value was 7.06% (inactive). In the case of `Brc1c(NC2=NCCN2)ccc2nccnc12`, the “activity change, negative = inhibition” value was 0.793% (inactive). With `CN(C)CCOC(=O)COc1ccc(Cl)cc1` the “activity change, negative = inhibition” value was -1.79% (inactive).
